mIDH1 inhibitor: human IDH1 R132H inhibition; IDH1-R132H enzyme, NADPH consumption, diaphorase/resazurin fluorescence; hit rate 0.093% among 390,000; AID 602179; Potency, µM (doses to about 76.6 µM), inactives show top-dose activity change, negative = inhibition, actives largely listed as inhibitors; also: nearly all actives have a fitted effect of over 65% in size
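IDH1-R132H (0.5 ug/mL) preincubated 30 min with compound, then NADPH (0.016 mM) and alpha-KG (2 mM) added; 80 min at RT, pH 7.5. Remaining NADPH coupled via diaphorase/resazurin to fluorescence (540/590 nm); concentration-response curves normalized to no-enzyme control.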
GLS inhibitor: glutaminase GLS (human) inhibition. hit rate 0.21% among 410,000. Potency, µM (highest dose often 45.5 µM), without a hit: top-dose activity change, negative = inhibition, hits mostly inhibitors. GLS enzymatic activity, qHTS titration. AID 624170
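Read-out is an Amplex red fluorescence increase coupled through glutamate oxidase and HRP, measured before and after 30 min room-temperature incubation. hKGA is in 45 mM KH2PO4 (pH 8.2) with 0.02% Tween-20; glutamine added as 1mM solution.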
TrxR1 substrate: rat thioredoxin reductase 1 substrate activity. purified TrxR1 substrate turnover, NADPH consumption readout. Potency, µM (top dose mostly 114 µM), inactives show top-dose activity change, negative = substrate turnover. hit rate 0.01% among 390,000. AID 588456; also: nearly all actives have a fitted effect of over 50% in size
Target sequence (O89049 whole entry, looked up): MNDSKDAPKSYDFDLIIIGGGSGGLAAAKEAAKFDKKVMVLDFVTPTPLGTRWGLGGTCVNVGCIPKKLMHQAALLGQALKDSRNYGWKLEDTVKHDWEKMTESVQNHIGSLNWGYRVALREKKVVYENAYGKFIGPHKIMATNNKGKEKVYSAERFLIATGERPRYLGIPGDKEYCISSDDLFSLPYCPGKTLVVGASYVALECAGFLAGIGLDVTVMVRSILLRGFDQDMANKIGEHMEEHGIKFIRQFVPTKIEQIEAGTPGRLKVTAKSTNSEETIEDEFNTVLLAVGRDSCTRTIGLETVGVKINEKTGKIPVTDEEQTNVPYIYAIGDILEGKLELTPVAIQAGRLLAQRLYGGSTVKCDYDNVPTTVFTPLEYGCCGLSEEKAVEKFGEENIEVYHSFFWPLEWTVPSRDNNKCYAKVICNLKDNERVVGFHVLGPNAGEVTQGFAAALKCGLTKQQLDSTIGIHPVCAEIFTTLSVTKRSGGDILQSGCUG
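Rat TrxR1, dispensed at 90 nM, was prereduced with 400 uM NADPH (final) for 5 min at ~22 deg C, then incubated with compound 15 min before 400 uM selenite. A first-read NADPH fluorescence drop versus no-compound background flagged substrates.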
rTrxR1 inhibitor: inhibitors of rat thioredoxin reductase 1. O89049. recombinant rTrxR1, NADPH fluorescence consumption, selenite substrate. Potency, µM (doses to about 114 µM), for inactives: at the highest dose activity change, negative = inhibition, actives largely listed as inhibitors. hit rate 1% among 390,000; also: nearly all actives have a fitted effect of over 65% in size
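Rat TrxR1 (90 nM in the dispensed reagent) was pre-reduced with 400 uM NADPH for 5 min at room temperature, then incubated with compound for 15 min. After 400 uM selenite was added, NADPH fluorescence (Ex 340/Em 450 nm) was followed for 8 min.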
Starred values were filed as active, the others as inactive; ? = inconclusive; · = not tested or not shown; [ ] = another dose, or the depositor's remark. An excerpt weighted towards active compounds, which were near 1.2% of everything screened. Calls follow the shape of the dose curve; as a rule, active = well fitted curve in the direction sought with a large enough effect; inconclusive = small, poorly fitted or top-dose-only effect, or another doubt; inactive = no such curve, though single readings can be large; an effect the other way counts as inactive or inconclusive. % is scaled to controls: 0 for no effect and ±100 for the full control effect; potency is read from the fitted curve at half-maximal effect.

SMILES | mIDH1 inhibitor | GLS inhibitor | TrxR1 substrate | rTrxR1 inhibitor
O=C1CCCC(=O)N1c1ccc(O)cc1 | -9% | 6% | -6% | 3%
Cc1[nH]c2ccccc2c1C(=O)CN1CCC(C)CC1 | -1% | -5% | -4% | 35µM*
O=C1Nc2cnc(Cl)nc2Nc2ccccc21 | · | -4% | · | ·
CC(O)CNc1nc2c(c(=O)n(Cc3ccccc3)c(=O)n2C)n1C (stereo not drawn) | 6% | 21% | 6%[57.1 µM] | -1%[57.1 µM]
CC(C)c1ccc(N2C(=O)/C(=C/N(C)C)SC2=S)cc1 | 13µM* | 0% | -10% | -4%
Nc1ccc(/C=C/c2nccc3ccccc23)cc1 | · | · | -3% | 4%
Cn1ncc2c(=S)nc(Cl)[nH]c21 | 11% | 0% | -14% | 7.1µM*
O=C1Nc2cccnc2N(C(=O)CCl)c2ccccc21 | -12% | -1% | -5% | 13µM*
Cc1ccc(S(=O)(=O)N2CCCc3cc(NS(=O)(=O)c4ccccc4)ccc32)cc1 | -6% | -9% | 1%[57.1 µM] | 21%[57.1 µM]
CCOC(=O)Cn1cccc1-c1nc(-c2ccc(OC)cc2)c(-c2ccc(OC)cc2)s1 | · | 1% | · | ·
N#CCSc1nc2c(c(=O)n1Cc1ccco1)C1(CCCC1)Cc1ccccc1-2 | 3% | ? | 6% | 45µM*
O=C(NC(=S)Nc1ccccc1N1CCCC1)c1ccc(-c2cccc([N+](=O)[O-])c2)o1 | 10% | 10% | 7%[57.1 µM] | 0%[57.1 µM]
COc1ccccc1NC(=S)NC(=O)C(C)(C)C | 5% | 22% | 1% | 13µM*
Cn1nc(-c2ccc(Cl)cc2)nc2c(=O)n(C)c(=O)nc1-2 | · | · | 18µM* | ?
COc1cc(/C=N/NC(=O)c2cc(O)cc(O)c2)ccc1OC(=O)c1ccccc1 | -25% | 13µM* | -8% | 4%
COc1ccc(C(Nc2cc(C)ccn2)c2ccc3ccc(C)nc3c2O)cc1 (stereo not drawn) | 3% | -2% | 3% | 14µM*
O=C(NC1CCCC1)C(c1ccc(F)cc1)N(Cc1ccc(F)cc1)C(=O)c1ccn[nH]1 (stereo not drawn) | 10% | 4% | 2%[57.1 µM] | 3%[57.1 µM]
COc1ccc(C(C)=O)cc1COC(=O)c1ccc(C)c(S(=O)(=O)N2CCOCC2)c1 | 3% | -5% | -2% | 35µM*
CC(=O)N1CCc2c(sc3c2c(=O)n(Cc2ccccc2)c(=O)n3CC(=O)Nc2ccc(C)c(F)c2)C1 | -9% | -9% | 0% | 28%
COc1ccc(-c2nc3ccc(NC(C)=O)cc3c(=O)n2Cc2ccccc2)cc1COc1ccc(NC(C)=O)cc1 | · | · | 4% | 20µM*
Cc1ccn2c(NC3CCCC3)c(-c3ccsc3)nc2c1 | 4% | 7.1µM* | 11% | 12%
Cn1c(=O)c(=O)n(C)c2cc(N3CCCC3)c(NS(=O)(=O)c3ccc(Cl)cc3)cc21 | 5% | -10% | -1% | 35µM*
COc1ccc(C(=O)Nc2ccccc2-c2nc3ccccc3s2)cc1OC | 0% | -9% | 23% | 43%
CN(C1=C(NC(=O)c2ccccc2)C(=O)c2ccccc2C1=O)C1CCS(=O)(=O)C1 (stereo not drawn) | 28% | -2% | -3% | 50µM*
COc1cccc(/C=C/c2nc(C#N)c(N3CCCCCC3)o2)c1 | -5% | 0% | 351% | 81%
SMILES | mIDH1 inhibitor | GLS inhibitor | TrxR1 substrate | rTrxR1 inhibitor
Cc1ccc(S(=O)(=O)CC(=O)c2ccc([N+](=O)[O-])cc2)cc1 | 0% | -13% | 0% | ?
COc1ccc(-c2csc(C(O)c3ccc(F)cc3)n2)cn1 (stereo not drawn) | · | 11% | · | ·
COC(=O)Cc1c(C)c2cc3c(c(C)c2oc1=O)OCN(CCc1ccc(OC)cc1)C3 | -5% | 6% | 351% | 79µM*
C=CCN1c2ccc(Br)cc2C(=O)CS1(=O)=O | -14% | -2% | 4% | 7.1µM*
Cc1ccccc1CS(=O)(=O)c1ncc(Cl)c(C(=O)Nc2nnc(C(C)C)s2)n1 | -1% | 10% | 2% | 7.1µM*
CCOc1cccc(C(=O)NC(=S)Nc2cccnc2)c1 | 2% | 23% | 11%[57.1 µM] | -59%
CC(=O)OCCNc1cc(SCc2ccco2)c2nonc2c1[N+](=O)[O-] | 6% | 1% | -9% | 22µM*
O=C(Cn1c(=O)nc(-c2ccccc2)c2ccccc21)Nc1ccc(Cl)cc1F | -2% | -14% | 9% | 33%
O=C(O)C1Nc2c(Cl)cc(Cl)cc2C2C=CCC12 (stereo not drawn) | 4% | 7.9µM* | 4% | 20µM*
CCCS(=O)(=O)c1nc(S(=O)(=O)c2ccc(C)cc2)c(NC(C)c2ccccc2)s1 (stereo not drawn) | · | -8% | 3% | 35µM*
c1cnc2cc3c(cc2n1)[C@@H]1CNC[C@@H]3C1 | · | -1% | · | ·
CC(=O)Nc1cccc(NC(=O)CSc2ccc(-c3ccco3)nn2)c1 | 7% | -20% | -4% | 56µM*
CC(=O)N1CCN(c2nnc(-c3ccccc3)c3ccccc23)CC1 | 13% | -12% | -3% | 5%
COc1cccc(C(=O)CN2CCN(S(=O)(=O)c3cccc([N+](=O)[O-])c3)CC2)c1 | 0% | 0% | -1% | 8.9µM*
O=c1[nH]c(/C=C\c2cccc(O)c2)nc(O)c1[N+](=O)[O-] | -1% | 11% | -17% | -15%
CCc1ccc(S(=O)(=O)c2cn(CC(=O)Nc3ccc(C)cc3)c3ccccc3c2=O)cc1 | -14% | -1% | -8% | -3%
CCOC(=O)c1c(N)sc(=S)c2c1CCC2 | -1% | 19% | -14% | 71µM*
CS(=O)(=O)c1ccc(C(=O)OCC(=O)NCc2cccs2)cc1[N+](=O)[O-] | -13% | -3% | 10%[57.1 µM] | 1.8µM*
COc1ccc(CN(Cc2ccccc2)C(=O)c2ccno2)cc1COc1ccc(NC(C)=O)cc1 | · | · | -9% | -32%
O=C(N[C@@H](Cc1ccccc1)C(=O)N[C@@H](Cc1ccccc1)C(=O)O)OCc1ccccc1 | -6% | 0% | 9%[57.1 µM] | 8%[57.1 µM]
CCn1c(SCC(=O)N2c3ccccc3Sc3ccccc32)nnc1-c1ccco1 | 3% | -1% | 9% | 20µM*
Cc1cc(C)c(S(=O)(=O)/N=C2\C=CC(=O)C(Cl)=C2)c(C)c1 | 5% | 12% | 5% | 18µM*
CC(C)OC(=O)OCOP(=O)(CO[C@H](C)Cn1cnc2c(N)ncnc21)OCOC(=O)OC(C)C | · | -4% | · | ·

Screening data (PubChem BioAssay)
